# Compound activity from PubChem.
# Rows were chosen to be rich in hits. Some 21% of all compounds tested hit in one or more screens of this group.
# D3 antag – antagonists of human D3 dopamine receptor | 360,000 compounds, 2.5% hits | max response, negative = inhibition, % | P35462 | D3R cells, DiscoveRx beta-arrestin luminescence, antagonist mode; hits give low values; in the data active = max response below about -50%; inconclusive = no clear call, values can overlap the other calls; note: % is set by controls: 0 for no effect and ±100 for the full control effect
#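 Cells plated overnight at 1500 cells/well, then exposed to library compounds with dopamine controls for 90 minutes at 37 degrees C. DiscoveRx reagent added for 30–60 minutes at room temperature; luminescence read, quantitative HTS format.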
# D3 ag – D3 dopamine receptor (human) agonism; P35462; D3R DiscoveRx beta-arrestin cells, luminescence, 90 min; 410,000 compounds, 0.58% hits; max activation, %; AID 652048; in the data active = max activation above about 30%; note: 0% is about no effect
#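 Agonist-mode cell screen: cells plated at 1500/well and incubated overnight at 37 °C, then exposed to library compounds for 90 min at 37 °C. Detection reagent was added for 30–60 min at room temperature, and luminescence was read.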
# ClpP mod – qHTS Assay for Activators of ClpP; purified B. subtilis ClpP, FRET peptide cleavage, 20 min; Potency, µM (highest dose often 57.5 µM), inactives show at the top dose activity change, negative = active; 340,000 compounds, 1.9% hits; AID 651965, 2013; active = well fitted falling curve with a large enough effect; inconclusive = small, poorly fitted or top-dose-only effect; inactive = no such curve, though single readings can be large or run the other way; note: potency is the fitted concentration of half-maximal effect; the source files actives as falling curves though it sought activators and does not explain the sign; nearly all actives have a fitted effect of over 65% in size
# Target sequence (P80244 whole entry, looked up): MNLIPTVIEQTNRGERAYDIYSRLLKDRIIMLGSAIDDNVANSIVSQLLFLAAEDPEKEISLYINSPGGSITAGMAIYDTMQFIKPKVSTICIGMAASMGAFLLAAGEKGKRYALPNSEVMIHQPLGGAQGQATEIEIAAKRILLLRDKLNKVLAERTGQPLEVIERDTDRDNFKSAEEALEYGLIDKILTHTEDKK
#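 Buffer: 100 mM Tris/HCl pH8, 100 mM KCl, 0.05% low protease BSA, 2.5% glycerol, 0.01% Tween-20. ClpP 10 microg/mL final; 20 min RT; delta FRET normalized to ADEP and DMSO controls.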
# TDP1 cell CPT – growth inhibition of DT40 Tdp1-/-;hTDP1 cells with camptothecin (screen for TDP1 inhibitors); chicken DT40 Tdp1-/-;hTDP1 cells + 20 nM CPT, ATP luminescence, 48 h; Potency, µM (titrated, usually from 46.2 µM), without a hit: top-dose activity change, negative = growth inhibition, most hits filed as inhibitors; 420,000 compounds, 12% hits; note: potency is the fitted concentration of half-maximal effect; % is set by controls: 0 for no effect and ±100 for the full control effect; nearly all actives have a fitted effect of over 55% in size
#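 Chicken DT40 Tdp1-/- cells complemented with human TDP1, 400 cells/well, exposed to compounds plus 20 nM camptothecin for at least 48 h at 37 C; viability read as ATP content by CellTiter-Glo luminescence.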
# DT40 TDP1 no CPT – qHTS for Inhibitors of human tyrosyl-DNA phosphodiesterase 1 (TDP1): qHTS in cells in absence of CPT. DT40 Tdp1-/- hTDP1 cells, no CPT, ATP luminescence, 48 h. Potency, µM (series often up to 46.2 µM), for inactives: at the top dose activity change, negative = growth inhibition, actives largely listed as inhibitors. 420,000 compounds, 15% hits; note: potency is the fitted concentration of half-maximal effect; % is set by controls: 0 for no effect and ±100 for the full control effect; nearly all actives have a fitted effect of over 55% in size
#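 Seeded 400 DT40-hTDP1 cells/well (vehicle DMSO, no 20 nM CPT); pinned compounds; ≥48 hr at 37 °C; CellTiter-Glo luminescence as viability measure.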
# IL1B secr inh – blocks inflammasome-driven IL-1 beta release. THP-1 LPS/ATP IL-1B secretion, AlphaLISA, 16 h; hits give low values. activity change, % at 57.5 µM. 360,000 compounds, 4.7% hits; in the data active = activity change below about -50%; inconclusive = mostly about -30% to -49%; note: % is set by controls: 0 for no effect and ±100 for the full control effect
#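 THP-1 cells pretreated 1 hr with compounds (up to 57.5 uM final), then stimulated with LPS (250 ng/mL final) plus ATP (1.25 mM final); secreted IL-1B measured by AlphaLISA after 16 hr, decreased signal indicating inhibition.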
# An asterisk follows results filed as active; ? = inconclusive; . = not tested or not shown; ! = repeats disagree. Unless noted, calls come from the whole dose curve; as a rule, active = well fitted inhibition curve with a large enough effect; inconclusive = small, poorly fitted or top-dose-only effect; inactive = flat fitted curve, though single readings scatter.
SMILES,D3 antag,D3 ag,ClpP mod,TDP1 cell CPT,DT40 TDP1 no CPT,IL1B secr inh
CCOc1cc(CNC2CCCC2)c(Cl)cc1OCC(=O)Nc1ccccc1,-27,-15,1%,18µM*,18µM*,-26
COc1ccc(C(CNC(=O)c2oc3ccc(C)cc3c2C)N2CCOCC2)cc1 (configuration not stated),.,-28,0%,23µM*,-94%,.
CCN(CC)C(=O)CSc1nc2c(sc(=S)n2-c2ccccc2)c(=O)n1Cc1ccco1,-19,-13,1%,23µM*,?,-64*
Cc1ccc(N2C(=O)C3C(C2=O)N2CCCN2C3c2ccccc2)cc1C (configuration not stated),1,-17,.,1%,-7%,0
CCCCNC(=O)c1nc(-c2cc3ccccc3[nH]2)oc1-c1ccccc1,1,0,5%,?,16µM*,6
COCCNC(=S)NN=C1CCCCC1,-7,-2,?,5.2µM*,5.2µM*,26
CCN(CC)CCn1c2ccccc2c2nc3ccccc3nc21,6,-5,0%,?,23µM*,-97*
COc1ccc(CNc2ccc(Cl)cc2)cc1Cn1ccnc1,-3,-6,-15%,?,16µM*,-71*
CSc1c2c(nc3ncnn13)CCC2,4,1,-1%,17%,0%,-10
CCCCn1c(N)c(N(CCOC)C(=O)c2cc(Cl)nc3ccccc23)c(=O)[nH]c1=O,-5,2,-6%,3%,2%,35
CCc1ccc(C(=O)c2cn(CC(=O)Nc3cc(OC)ccc3OC)c3ccc(C)cc3c2=O)cc1,.,-23,-2%,-29%,-17%,.
CC1CCC2(CC1)NC(=O)N(CC(=O)Nc1cccc(S(=O)(=O)N(C)c3ccccc3)c1)C2=O (configuration not stated),-14,-8,1%,18µM*,29µM*,?
O=C(c1cc(C2CC2)nn1-c1ccccc1)N1CCN(Cc2c(F)cccc2Cl)CC1,-26,0,-1%,?,?,-21
CCN(c1ccc(OC)cc1)S(=O)(=O)c1nnc(NC(=O)CC(C)C)s1,-16,-5,1%,-20%,2%,-53*
COc1cc(CNC(C)c2ccccc2)cc(Cl)c1OCC(=O)Nc1ccccc1 (configuration not stated),9,3,-1%,9.2µM*,26µM*,0
Cc1ccc(-c2n[nH]c(=S)n2Cc2ccccc2)cc1,-16,-29,-26%,-28%,-22%,-11
CCOC(=O)CNS(=O)(=O)c1cc(-c2nnc(Nc3ccc4c(c3)OCO4)c3ccccc23)ccc1C,10,2,-4%,?,?,-102*
CCOc1ccc(NC(=O)N2CCN(S(=O)(=O)c3ccc4c(ccn4C)c3)CC2)cc1,.,-8,-17%,.,.,.
COc1ccccc1Nc1sc(C(=O)c2ccc3c(c2)OCO3)c(N)c1S(=O)(=O)c1ccccc1,.,-21,-26%,.,.,.
CCOC(=O)c1c(NC(=O)CSc2nnc(-c3ccccc3C)n2C)sc(C(C)=O)c1C,21,16,-2%,18µM*,12µM*,?
CCOC(=O)c1ccc(NC(=S)N(CCCN2CCN(C)CC2)Cc2cccs2)cc1,-5,-15,.,-28%,-14%,?
CCOC(=O)c1cc(-c2ccccc2)sc1NC(=O)C(C)C,11,0,-6%,-30%,?,-22
Cc1cc(C)c2c(n1)sc1c(N3CCN(CCO)CC3)ncnc12,-3,-5,-18%,-29%,?,-77*
CSc1ccc(/C=N/n2c(COc3ccccc3)n[nH]c2=S)cc1,?,-10,12%,-14%,-16%,73
